Reference: PubChem BioAssay
Active and inactive are the calls of the source.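 Rule for the calls, unless noted: active = inhibition of the reporter signal at or above 50%; inactive = inhibition below 50%.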

Tests used:
[1] = inhibitors of TNFa-induced NFkB p65 translocation, primary screen, imaging, HUVEC, MLSMR starter and 10KST1 sets (AID 438;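 active = inhibition above 20% together with a positive visual image hit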;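 note: compound added about 3h40 before a 20 min TNFalpha stimulation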;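 for inhibition: signal is the nuclear over cytoplasmic p65 intensity ratio per well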); conditions: HUVEC TNFa-induced p65 nuclear translocation; cell count: measured here: nuclei count (cytotoxicity indicator), at 2.08 µM; inhibition: at 2 µM, stronger effect = higher value, 0% TNFa-plus-vehicle, 100% no-TNFa wells
[2] = reduction of polyQ htt aggregates in cells – imaging, exon1htt(103Q)mCFP cells, high-content imaging, primary screen (AID 483;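 active = visual image review flags a hit and inhibition of aggregation exceeds 20%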;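 note: compound exposure lasted 3 days before fixation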;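 for nuclei count: percent of the per-plate median nuclei count of sample wells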); conditions: exon1htt(103Q)mCFP cell line, aggregate imaging, at 2 µM; inhibition of aggregation: stronger effect = higher value; nuclei count: measured here: cell count, toxicity
[3] = endothelial E-selectin expression blockers – imaging, HUVEC, immunofluorescence, MLSMR starter and 10KST1 sets, primary screen (AID 487;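 active = visually confirmed hit in the image check and inhibition above 20%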;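 for inhibition: signal is fraction of cell area covered by stained E-selectin grains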;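 for nuclei count: 100% = median nuclei count of all wells on the same plate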); conditions: HUVEC TNFalpha-induced E-selectin immunofluorescence imaging, at 2 µM; inhibition: stronger effect = higher value; nuclei count: measured here: cell number, toxicity
[4] = target: Voltage-gated potassium channel subunit beta-2 (Rattus norvegicus) (UniProt P62483); experiment: inhibitors of rat Kvbeta2 reductase activity – biochemical, NADPH fluorescence, primary screen (AID 622;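 active = fluorescence slope higher than the sample average by over 3 SD, cut at about -0.22 in these data, passing the limit was not always enough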;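 note: slope of raw intensity against log time taken from 70 to 1610 s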); conditions: recombinant KvBeta, 4-cyanobenzaldehyde reduction, at 10 µM, stronger effect = higher value
Voltage-gated potassium channel subunit beta-2 (Rattus norvegicus), sequence (P62483 whole entry, looked up): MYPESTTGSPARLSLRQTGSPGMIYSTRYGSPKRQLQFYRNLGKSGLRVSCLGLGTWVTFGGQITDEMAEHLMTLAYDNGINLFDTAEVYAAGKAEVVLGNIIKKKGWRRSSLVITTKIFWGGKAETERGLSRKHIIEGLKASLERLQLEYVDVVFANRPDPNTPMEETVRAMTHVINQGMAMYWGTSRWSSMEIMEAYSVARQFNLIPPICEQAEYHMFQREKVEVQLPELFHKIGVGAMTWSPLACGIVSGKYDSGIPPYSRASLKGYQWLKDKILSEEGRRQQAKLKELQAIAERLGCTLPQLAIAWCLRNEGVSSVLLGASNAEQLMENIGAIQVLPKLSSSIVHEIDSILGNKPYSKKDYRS

[5] = target: Voltage-gated potassium channel subunit beta-2 (Rattus norvegicus) (UniProt P62483); experiment: enhancers of rat Kvbeta2 NADPH turnover – biochemical, NADPH fluorescence, primary screen (AID 623;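 active = NADPH fluorescence slope more negative than the mean of all samples by about 3 SD, 99.7% confidence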;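 note: fluorescence intensity change per second fitted from 20 to 320 s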); conditions: Recombinant KvBeta, NADPH fluorescence decrease slope, 10 min; at 10 µM; stronger effect = lower value
[6] = target: Alpha-2C adrenergic receptor (Homo sapiens) (UniProt P18825); experiment: compounds altering alpha2C-coupled GIRK flux – cell-based, HEK293 alpha2C/GIRK1/2, thallium flux, primary screen (AID 624;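 active = fluorescence slope after compound addition differing from the mean of all screened samples at 99.7% confidence, in either direction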;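 note: slope of fluorescence ratio to pre-addition baseline per second over 15 to 24 s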); conditions: thallium flux BTC fluorescence, at 10 µM, actives lie on both sides
Alpha-2C adrenergic receptor (Homo sapiens), sequence (P18825 whole entry, looked up): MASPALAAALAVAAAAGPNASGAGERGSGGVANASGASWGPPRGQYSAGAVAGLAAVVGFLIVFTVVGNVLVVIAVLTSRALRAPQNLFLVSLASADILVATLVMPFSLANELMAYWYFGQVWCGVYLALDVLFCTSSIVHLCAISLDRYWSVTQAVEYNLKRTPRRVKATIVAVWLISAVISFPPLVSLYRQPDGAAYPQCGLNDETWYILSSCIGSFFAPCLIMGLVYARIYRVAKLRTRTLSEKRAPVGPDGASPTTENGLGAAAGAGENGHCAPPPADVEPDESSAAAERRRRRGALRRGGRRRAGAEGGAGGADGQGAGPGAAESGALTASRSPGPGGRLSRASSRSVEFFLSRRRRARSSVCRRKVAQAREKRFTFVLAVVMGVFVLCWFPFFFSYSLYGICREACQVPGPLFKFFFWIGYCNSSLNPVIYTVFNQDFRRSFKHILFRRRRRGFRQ

[7] = blockers of RIG-like receptor reporter activation – cell-based, Sendai virus stimulus, luciferase, 10K MLSCN set, TLR/RLR signaling modifier project, primary screen (AID 602276;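 active = inhibition at or above 50% at 10 µM; inactive = inhibition below 50%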;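 note: firefly luciferase from ISG56 promoter only with Renilla not read in this screen; 0% = Sendai virus plus DMSO and 100% = medium plus DMSO without virus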); conditions: HEK293 RL24 IRF3 luciferase reporter, at 10 µM, stronger effect = higher value
[8] = TLR3 IRF3 reporter activation blockers – cell-based, poly I:C stimulus, luciferase, 10K MLSCN set, primary screen (AID 602277); conditions: HEK293-TLR3 RL24 IRF3 luciferase reporter, at 10 µM, stronger effect = higher value

SMILES | cell count [1] | inhibition [1] | inhibition of aggregation [2] | nuclei count [2] | inhibition [3] | nuclei count [3] | fluorescence slope [4] | NADPH fluorescence slope [5] | slope [6] | inhibition [7] | inhibition [8]
CCN(CC)S(=O)(=O)c1ccc2[nH]cc(C(=O)NCCC3=CCCCC3)c(=O)c2c1 | 344 | 8.4% (inactive) | -4.1% (inactive) | 71.6% | 96.3% (active) | 91% | -0.498 (inactive) | -4.6e-05 (inactive) | 0.00467 (inactive) | 12% (inactive) | 6.76% (inactive)
O=C(NCC1CCCO1)C1CCC(CNS(=O)(=O)c2ccccc2)CC1 (configuration not stated) | 341 | 8.1% (inactive) | -6% (inactive) | 110% | -24.2% (inactive) | 115% | -0.499 (inactive) | -4e-05 (inactive) | 0.00661 (inactive) | 7.1% (inactive) | 10.8% (inactive)
CCCCn1cnc2c1c(=O)n(C)c(=O)n2C | 797 | -7.5% (inactive) | 25.6% (inactive) | 101% | -35.5% (inactive) | 119% | -0.374 (inactive) | -1.9e-05 (inactive) | 0.00541 (inactive) | -11.6% (inactive) | -3.57% (inactive)
CN(C1CCS(=O)(=O)C1)S(=O)C12CC3CC(CC(C3)C1)C2 (configuration not stated) | 150 | 23.1% (inactive) | -16% (inactive) | 98% | 1.8% (inactive) | 95.7% | -0.533 (inactive) | -3.6e-05 (inactive) | 0.00528 (inactive) | -4.43% (inactive) | 99.5% (active)
O=S(=O)(c1ccc(Br)s1)N1CCN(c2ccccc2)CC1 | 660 | 6.3% (inactive) | 0.1% (inactive) | 90.2% | 14.4% (inactive) | 102% | -0.289 (inactive) | -3e-05 (inactive) | 0.00522 (inactive) | 10.7% (inactive) | 13.7% (inactive)
COC(=O)Nc1nc2c(C)cccc2s1 | 299 | 0.7% (inactive) | -2.9% (inactive) | 95.7% | -33.7% (inactive) | 101% | -0.469 (inactive) | 9.8e-07 (inactive) | 0.0031 (inactive) | -14.5% (inactive) | -45% (inactive)
CCOc1ccc(C2CC(c3cccc(C)c3)n3ncnc3N2)cc1 (configuration not stated) | 666 | 0.3% (inactive) | -18.7% (inactive) | 90.6% | -13.6% (inactive) | 109% | -0.622 (inactive) | 1.7e-06 (inactive) | 0.0075 (inactive) | -8.73% (inactive) | 10.7% (inactive)
